HCV inh: blocks hepatitis C virus; 340,000 compounds, 3.4% hits; Potency, µM (series often up to 41.8 µM), usual class: inhibitors; AID 651820; Huh7.5.1 HCVcc-Cre infection, luciferase reporter, 44 h
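Antiviral activity was scored by luciferase reporter output from cells infected with HCVcc-Cre (~0.5 moi) in presence of compound, 44 h infection period, cells seeded 1,000/well 4 h prior.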
Pf growth 96h: P. falciparum growth inhibition at 96 hour, primary screen for plastid delayed-death inhibitors. P. falciparum luciferase reporter growth, 96 h. Potency, µM (doses to about 28.7 µM), actives largely listed as inhibitors. 320,000 compounds, 6.9% hits
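Parasite growth measured via integrated firefly luciferase reporter in P. falciparum. Infected erythrocytes at 2% hematocrit, 0.05% parasitemia final were treated 96 hours at 37 C under 5% CO2, and luminescence was read.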
AMA1 RON2 block: disrupts binding of P. falciparum AMA1 to RON2 | AlphaScreen AMA1-biotinylated RON2 peptide binding | Potency, µM (titrated, usually from 58.2 µM), most hits filed as inhibitors | 360,000 compounds, 0.2% hits | AID 720542; also: nearly all actives have a fitted effect of over 45% in size
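AMA1 (3D7) with his tag at 25 nM final met compounds first, then biotinylated RON2 peptide at 25 nM; detection used donor plus acceptor beads, 10 µg/mL apiece, read by AlphaScreen after 30 min at room temperature.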
CHX counter: counter-screen for Shiga toxin inhibitors: cycloheximide protein synthesis inhibition | cell reporter, cycloheximide protein synthesis inhibition counterscreen | max response, % | 300,000 compounds, 12% hits; in the data active = max response mostly above about 13%, no sharp cut-off; inactive = mostly below about 14%; also: read at 38.3 µM for the half of the compounds with a filed dose
Shiga toxin inh: blocks Shiga toxin action in Vero cells. 290,000 compounds, 9.2% hits. Vero cells, Shiga toxin protein synthesis inhibition reporter. inhibition, % at 38.7 µM; in the data active = inhibition mostly above about 28%, no sharp cut-off; inactive = mostly below about 43%
Pf growth 48h: P. falciparum growth inhibition at 48 hours (one generation); P. falciparum luciferase growth in erythrocytes, 48 h; Potency, µM (highest dose often 28.7 µM), usual class: inhibitors; 310,000 compounds, 5.9% hits; AID 504832
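First compound was added to culture medium, then infected red cells at 0.1% parasitemia and 2% hematocrit (final). After incubation at 37 C under 5% CO2, luciferase detection reagent was dispensed and light output recorded.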
Hits are given with their value; i = inactive; ? = inconclusive; nt = not tested or not shown; + = active, no number; [ ] = dose if it differs, or a comment. Hits are enriched below; roughly 21% of the tested compounds scored in any of these assays. Unless noted, calls follow the shape of the dose curve; as a rule, active = well fitted curve in the direction sought with a large enough effect; inconclusive = small, poorly fitted or top-dose-only effect, or another doubt; inactive = no such curve, though single readings can be large; an effect the other way counts as inactive or inconclusive.

SMILES	HCV inh	Pf growth 96h	AMA1 RON2 block	CHX counter	Shiga toxin inh	Pf growth 48h
CC(/C=C/c1ccc2c(c1)OCO2)=N\NC(=O)c1cccc([N+](=O)[O-])c1	?	?	i	20.4	i	nt
CCn1cc(/C=C(\NC(=O)c2ccccc2F)C(=O)N2CCN(C)CC2)c2ccccc21	nt	nt	i	nt	nt	nt
CN(CCC1CCCCO1)C(=O)CCc1nnc(C2CCCCC2)o1 (centres undefined)	i	?	i	31	40	i
O=C(Cn1nnc(-c2ccccc2F)n1)Nc1ccc2c(c1)OCCO2	i	i	i	32	79	i
COC(=O)c1ccc(-n2c(CCC(=O)O)ccc2-c2ccccc2)cc1	i	3.7µM	i	i	i	i
CCN(CC)S(=O)(=O)c1ccc2c(c1)c(=O)c(C(=O)NCc1ccc3c(c1)OCO3)cn2C	i[0.335 µM]	i	nt	i	i	i
COC(=O)C[C@H]1CC[C@@H](NS(=O)(=O)c2ccc(C)cc2)[C@@H](CO)O1	nt	nt	i	nt	nt	nt
CCCc1nn(C)c2c(=O)[nH]c(-c3cc(S(=O)(=O)N4CCN(C)CC4)ccc3OCC)nc12	i	?	i	i	i	?
CC1(C(=O)Nc2ccccc2Br)CCN1C(=O)Cc1ccccc1Cl (centres undefined)	nt	nt	i	nt	nt	nt
O=C(N/N=C/C=C/c1ccc2c(c1)OCO2)C(O)c1ccccc1 (centres undefined)	i	i	i	i	46.5	i
COc1ccc(S(=O)(=O)NC2CC3CCC2C3)cc1 (centres undefined)	i	8.3µM	i	i	nt	i
CCNC(=O)COc1ccc(CC)cc1	i	i	i[11.6 µM]	25	46	i
CCOc1ccc(-c2nc3n(c(=O)c2C#N)CCCS3)cc1	?	i	i	i	i	i
O=C(C1=C(O)C(=O)N(CCN2CCOCC2)C1c1ccc(F)cc1)c1cccs1 (centres undefined)	i	i	i	i	i	i
Cc1ccc(CNC(=O)[C@H](C)NC(=O)C2CCN(C(=O)[C@@H]3CCCN3C(=O)OC(C)(C)C)CC2)cc1	?	?	i	i	i	?
CC(C)NC(=O)CCCc1ccccc1	i	i	i	27	58	i
O=C(NC1CCCCCC1)c1ccc(CS(=O)(=O)Cc2ccc(F)cc2)o1	i	?	i	22	40	i
CC(=O)Nc1ccc2nc(-c3ccco3)[nH]c2c1	i	i	i	35.2	87.3	i
COc1ccccc1/C=C/C=C1\Oc2c(ccc(O)c2CN2CCN(CCO)CC2)C1=O	i	?	?	32	+	i
Cc1cc(C)n(Cc2ccccc2)c(=O)c1S(=O)(=O)c1ccccc1	i	i	i	i	i	i
CCCNS(=O)(=O)c1ccc(NC(=O)c2cccnc2)cc1	i	i	i	i	i	nt
CC(=O)Nc1ccccc1C(=O)OCc1cccc(F)c1	?	i	i	26	i	i
COc1ccc(C(=O)Nc2ccc(N3CCCC3)cc2)cc1Br	?	?	i	i	i	i
CCc1nonc1NC(=O)c1oc2ccccc2c1C	i	?	i	36	i	9.3µM
Cc1cc(C(=O)NNC(=O)c2ccc(Cl)cc2)c2ccccc2n1	i	i	i	nt	nt	i
SMILES	HCV inh	Pf growth 96h	AMA1 RON2 block	CHX counter	Shiga toxin inh	Pf growth 48h
Oc1ccc(Cl)c2cccnc12	?	12µM	i	nt	nt	13µM
O=C(c1cccc(Br)c1)c1coc2ccc(O)cc12	?	i	i	nt	nt	i
COc1ccc(C(=O)NC(=S)NCCc2ccccc2)cc1	i	i	i	i	i	i
CCN(CC)C(CNC(=O)CSc1nnnn1-c1c(C)cccc1C)c1ccco1 (centres undefined)	i	i	i	nt	nt	?
CC(=O)Nc1ccc(SCCCC(=O)c2ccccc2)cc1	i	i	i	29	72	i
Cc1csc(NC(=O)CSc2nccn2C)n1	i	i	i	29	i	i
COc1cc(C(=O)CSc2nnc(-c3ccc(O)cc3)n2CC2CCCO2)ccc1NC(C)=O (centres undefined)	i	nt	i	i	i	i
O=C(NC1CC1)c1cc2cc(Br)ccc2s1	i	i	i	38	51	?
COc1ccc(C=O)cc1CN1C(=O)c2ccccc2C1=O	i	0.15µM	i	i	nt	?
O=C(Nc1ccn(Cc2c(F)c(F)cc(F)c2F)n1)c1ccc(COc2ccccc2Cl)cc1	13µM	0.23µM	i	i	i	?
Cc1ccc(C(=O)C[n+]2cccc3ccccc32)cc1	i	4.1µM	i	i	i	13µM
CC(OC(=O)c1ccccn1)C(=O)Nc1nc(-c2ccc(F)c(F)c2)cs1 (centres undefined)	i	nt	i	nt	nt	nt
COc1ccc(N(Cc2ccccc2)S(=O)(=O)c2cccc(C(=O)NC3=NCCS3)c2)cc1	i	?	i	i	i	i
COc1ccc2cc(C(=O)N3CCc4ccccc43)[nH]c2c1	i	i	i	34	100	i
O=C(COC(=O)Cc1c(F)cccc1Cl)NC(=O)c1ccccc1	i	i	i	i	i	i
CC1C(=O)NN=C1C(=O)N/N=C/c1ccco1 (centres undefined)	i	?	i	53.3	47.6	i
CCCN(CC(=O)Nc1ccccc1OC)C(=O)CCC(=O)c1ccc(OCC)cc1	?	?	i	nt	nt	?
Cc1cccc(NC(=O)c2ccc3ccccc3n2)c1C	i	i	i	23	186	i
CNC(=S)NCc1ccc2[nH]c(C)cc2c1	i	i	i	i	i	i
O=[N+]([O-])c1ccccc1S(=O)(=O)N1CCN(c2ccccc2)CC1	i	i	i	i	i	i
CCO[C@H]1OC(C(=O)N2CCCCCCC2)=C[C@@H](C2CCCCC2)[C@@H]1CCCO	i	9.3µM	i	i	i	?
COc1ccc(C(=O)Nc2ccccc2)cc1NC(=O)c1ccc([N+](=O)[O-])cc1	?	?	i	i	i	i
CCOC(=O)c1cc2c(c(-c3ccccc3)n1)[C@H](CCO)N(S(=O)(=O)C(C)(C)C)C2	i	nt	i	nt	nt	nt
CC1CCN(c2ncnc3c2cnn3-c2ccccc2)CC1	i	i	i	42	75	nt
CC(=O)NC(c1ccc(F)c(F)c1)c1nc(-c2ccccc2)cs1 (centres undefined)	nt	nt	i	nt	nt	nt
O=C(Cc1ccccc1)NCCSCc1ccco1	i	i	i	i	i	nt
O=C(Nc1ccc([N+](=O)[O-])cc1)C1COc2ccccc2O1 (centres undefined)	i	i	i	i	nt	?
Cc1ccc(Cl)cc1NC(C#N)c1ccccc1 (centres undefined)	i	i	i	i	i	i
COc1ccc(C(=O)/C=C/Nc2ccc(S(=O)(=O)Nc3onc(C)c3C)cc2)cc1	i	i	i	44	77	i
